Experimental data: the supplement of paper PMC3334620
The full ranking holds about 33,000 sequences; the median of “E-score (-0.5 to 0.5)” is about -0.035, and the highest 2% start at about 0.35. The list comes from a sample in which the highest values are over-represented; it also holds similar and randomly drawn sequences.

target: T1, Pdr3 (UniProt P33200); test: PBM E-score (8-mer binding enrichment) (E-score (-0.5 to 0.5)); higher = stronger / more preferred TF binding; settings: protein concentration: 200 nM; construct: GST-full length
T1 sequence: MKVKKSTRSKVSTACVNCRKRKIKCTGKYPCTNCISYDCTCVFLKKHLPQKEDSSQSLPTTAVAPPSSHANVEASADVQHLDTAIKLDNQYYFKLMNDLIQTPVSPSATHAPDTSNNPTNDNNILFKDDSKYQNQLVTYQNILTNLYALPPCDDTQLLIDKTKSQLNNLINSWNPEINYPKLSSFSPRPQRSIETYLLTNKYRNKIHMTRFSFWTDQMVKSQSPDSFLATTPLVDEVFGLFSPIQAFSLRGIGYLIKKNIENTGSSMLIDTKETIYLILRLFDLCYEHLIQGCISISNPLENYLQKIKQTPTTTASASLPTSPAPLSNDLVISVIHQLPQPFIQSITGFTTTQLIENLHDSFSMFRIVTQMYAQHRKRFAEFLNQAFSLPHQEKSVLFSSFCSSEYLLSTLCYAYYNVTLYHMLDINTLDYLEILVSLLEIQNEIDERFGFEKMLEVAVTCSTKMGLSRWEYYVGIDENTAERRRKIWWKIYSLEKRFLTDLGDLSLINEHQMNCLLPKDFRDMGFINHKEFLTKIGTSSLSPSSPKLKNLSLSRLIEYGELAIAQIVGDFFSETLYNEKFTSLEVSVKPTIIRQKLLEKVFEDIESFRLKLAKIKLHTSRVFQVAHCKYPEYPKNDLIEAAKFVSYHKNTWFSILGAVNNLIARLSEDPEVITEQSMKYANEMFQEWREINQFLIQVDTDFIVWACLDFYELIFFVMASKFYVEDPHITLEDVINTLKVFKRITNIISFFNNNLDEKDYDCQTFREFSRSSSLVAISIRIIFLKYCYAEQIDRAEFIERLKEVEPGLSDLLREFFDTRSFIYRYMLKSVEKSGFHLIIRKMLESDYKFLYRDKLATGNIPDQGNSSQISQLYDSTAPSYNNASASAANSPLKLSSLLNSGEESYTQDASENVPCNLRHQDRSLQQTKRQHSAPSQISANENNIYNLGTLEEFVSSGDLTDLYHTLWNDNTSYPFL
Experimental: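 Universal 'all 10-mer' protein binding microarrays (Agilent AMADID 015681) probed with GST-tagged S. cerevisiae TFs (full-length or DBD) made by in vitro transcription/translation (PURExpress), about 100-200 nM. Bound TF was detected with fluorescent anti-GST. Each ungapped 8-mer (which stands for itself and its reverse complement) is scored by the PBM enrichment score (E-score), a modified Wilcoxon-Mann-Whitney statistic from -0.5 to +0.5, computed with the Universal PBM Analysis Suite. Scale: above 0.35 generally sequence-specific binding.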

Sequence	PBM E-score
GATCCGGC	0.369
CGGTCTTC	0.123
GGATTTGA	-0.0356
ACGAGGCC	-0.0311
AGCCGGAG	0.362
AGCGGCGC	0.137
TACCGGGA	0.347
ACCGGCGG	0.256
TGCCGACA	0.123
CTCTTCCC	0.0704
GGCGGACA	0.185
GGGAAACC	0.149
CCCACCCG	0.387
GTTCAAAC	-0.0193
GTGGAACA	0.0611
ACAGCCCG	0.0226
TGGAAAAA	0.0433
TATCGCGA	0.258
TAGGCTAA	-0.288
GTGGCGAA	0.106
ACGGAAAG	0.44
CATCCGTA	0.282
GGTCCGCA	0.28

Sequence	PBM E-score
ACGCAAGT	-0.255
ACCTCCGT	0.204
TCAACGAA	0.0322
AACCCGGT	0.258
CCCGCGCG	0.382
AAGCCGGG	0.262
CCGTTCCG	0.477
AGAAGGGA	-0.323
ACATCTCG	-0.111
AGGCGTAC	-0.182
GGGCCGGA	0.318
AGGAAAAA	-0.157
ACGGGGAA	0.204
AGAGATCG	-0.137
CTCCGTGC	0.263
ATTTGCAG	-0.0031
CCGGAGAC	0.37
CGGGTTCC	0.414
GCCGCGCA	0.188
ACCGGGCG	0.0259
CGCTATCA	0.0421
GCGGAACC	0.482
CCGGCAGG	0.231

Sequence	PBM E-score
ATGGTCCC	-0.0703
TCCCGGGA	0.485
GCAGGATA	-0.0657
ATTCGGAA	0.415
CGGGAAGC	0.282
AAGCGGTC	0.00531
CTAACGGC	-0.00464
TATCCGCA	0.335
CCCCCGAG	-0.0658
GCTCCGTA	0.32
GCTCCGAA	0.361
CAGGATCG	0.0205
CCCGATCG	0.234
GAGAAAAA	0.176
AGCTCCCT	-0.178
GAGTAGCC	-0.153
CCACGGGA	0.325
CGGATCGC	0.279
GCTTCCTA	-0.205
CTCTTTCC	0.141
CGCACAAA	0.0204
AATCCCCG	0.296
GTAACCCA	0.0499

Sequence	PBM E-score
AGCGGACT	-0.0134
GAGTACTC	0.0872
CCACTCTA	-0.0753
ATCCGCCA	0.185
CCGGCGCC	0.37
CTCCCGGC	0.368
ACTTCCAC	0.0382
GGGGAAAC	0.206
CATCTCCC	0.155
AATCAACT	0.0921
CGCATCAC	-0.0776
CTTTCCCA	0.0901
CAGGAAAG	-0.278
CGAACGGC	0.177
CCTGGGAA	-0.0887
CCACCGGG	0.257
GAATCGGA	0.36
CTGATGCA	0.0307
AAAACCAA	-0.0135
CAGTCCCG	0.273
CAGATCTA	-0.337
GGGAATGA	0.219
ACCCGTTG	0.0389

Sequence	PBM E-score
CAGCCGGA	0.398
CATGAAAC	0.0519
CAACTTCC	0.225
GGGAACTA	0.0485
TGCGGAAA	0.357
GGATCCGA	0.399
TCAGGAAA	-0.128
CGCGCGCG	0.372
ACTACCGA	-0.0714
AATTCCTG	-0.021
ACCCCGGT	0.186
ACGGAAAC	0.452
GATCCGAA	0.365
AGTTCCCA	0.16
ATCCGAAG	0.22
GTAAGAAC	-0.0573
TACGGAGA	0.178
ACGGACGG	0.245
AGAGGCCG	-0.105
